GDH-TPI inh: counter-screen for M. tuberculosis FBA inhibitors: GDH-TPI coupled enzymes | GDH-TPI coupled enzyme counterscreen, NADH absorbance | inhibition, % at 4.8 µM | 1.2% of 360,000 active | AID 588335; in the data active = inhibition above about 30%
PfHsp40 rescue: restores yeast growth despite PfHsp40 toxicity; S. cerevisiae expressing PfHsp40, growth rescue, ATP luminescence; growth rescue, % at 12.5 µM; 0.68% of 340,000 active; AID 504582; in the data active = growth rescue above about 28%, passing the limit was not always enough; inconclusive = no clear call, values can overlap the other calls;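 note: yeast W303a lacking pdr1 and pdr3 grown in galactose medium; growth measured after three days at 30 °C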
PrP UTR inh: inhibition of PrP 5' UTR reporter expression; cell-based PrP 5' UTR mRNA reporter, plate reader; inhibition, % (test concentration not listed); 0.35% of 340,000 active; in the data active = inhibition above about 52%
Mtb FBA inh: Mtb fructose-bisphosphate aldolase inhibition; P9WQA3; purified M. tuberculosis FBA, fluorescence read-out; inhibition, % at 1 µM; 2.3% of 360,000 active; in the data active = inhibition above about 27%
Target sequence (P9WQA3 whole entry, looked up): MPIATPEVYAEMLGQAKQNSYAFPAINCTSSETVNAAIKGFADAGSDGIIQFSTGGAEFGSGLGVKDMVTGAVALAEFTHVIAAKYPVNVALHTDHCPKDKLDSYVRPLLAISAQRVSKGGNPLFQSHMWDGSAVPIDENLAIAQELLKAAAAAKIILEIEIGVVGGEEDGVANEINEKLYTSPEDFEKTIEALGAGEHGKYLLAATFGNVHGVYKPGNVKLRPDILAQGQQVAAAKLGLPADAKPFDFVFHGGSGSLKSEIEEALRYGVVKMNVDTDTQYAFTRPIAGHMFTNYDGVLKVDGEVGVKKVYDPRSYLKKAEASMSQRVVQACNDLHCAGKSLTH
BJeLR viability: kills HRASV12-expressing BJeLR cells; inhibition, % (concentration not given with the values); AID 1554; BJeLR (HRASV12) viability, CellTiter-Glo ATP luminescence, 48 h; 0.17% of 300,000 active; in the data active = inhibition above about 50%; inconclusive = no clear call, values can overlap the other calls
PrPC TRFRET: inhibitors of human cell surface prion protein PrPC | TR-FRET read-out | inhibition, % at 13.8 µM | 0.43% of 370,000 active; in the data active = inhibition above about 24%
Numbers stand for hits. An excerpt weighted towards active compounds, which were near 4.5% of everything screened.

CCOc1cccc(/C=C/c2ccc3cccc(O)c3n2)c1O was read as GDH-TPI inh inactive, PfHsp40 rescue inactive, PrP UTR inh inactive, Mtb FBA inh inactive, BJeLR viability inactive and PrPC TRFRET inactive.
Screening CSc1nsc(SCC(=O)N2CCN(c3ccccc3)CC2)n1 returned GDH-TPI inh inactive, PfHsp40 rescue inactive, PrP UTR inh inactive, Mtb FBA inh 135, BJeLR viability inactive and PrPC TRFRET inactive.
`CCS(=O)(=O)c1ccc(C=NNc2nc3ccccc3o2)cc1` gave GDH-TPI inh 37, PfHsp40 rescue inactive, PrP UTR inh inactive, Mtb FBA inh inactive and PrPC TRFRET inactive.
`CCc1nnc(NC(=O)/C=C/c2ccco2)s1` gave GDH-TPI inh 47, PfHsp40 rescue inactive, PrP UTR inh inactive, Mtb FBA inh inactive, BJeLR viability inactive and PrPC TRFRET inactive.
For C=CCN1C(=O)[C@@H](CC(=O)NCc2ccccc2)[C@]2(C(=O)OCC)CCCCC/C=C/12 the results were PrPC TRFRET inactive.
C/C=C(/C)C(=O)O[C@@H]1c2c(ccc3ccc(=O)oc23)O[C@@H]1C(C)(C)OC(C)=O was read as GDH-TPI inh inactive, PfHsp40 rescue inactive, PrP UTR inh inactive, Mtb FBA inh inactive, BJeLR viability inactive and PrPC TRFRET inactive.
For O=C(NCc1ccc(C(=O)NC2CCCC2)cc1)c1cccc(Br)c1 the results were PrPC TRFRET inactive.
COC(=O)C/C=N/N=C1/NC(=O)/C(=C/C(=O)O)S1 was read as GDH-TPI inh 35.1, PfHsp40 rescue inactive, PrP UTR inh inactive, Mtb FBA inh inactive, BJeLR viability inactive and PrPC TRFRET inactive.
CCOC(=O)/C(C#N)=C/N=c1ccc(C)cn1C was read as GDH-TPI inh 39, PfHsp40 rescue inactive, PrP UTR inh inactive, Mtb FBA inh inactive, BJeLR viability inactive and PrPC TRFRET inactive.
For COc1ccc(-c2c(C#Cc3ccsc3)c3ccccc3n2C)cc1 the results were GDH-TPI inh inactive, PfHsp40 rescue inactive, PrP UTR inh inactive, Mtb FBA inh inactive, BJeLR viability inactive and PrPC TRFRET inactive.
`C#CCOCCOCCOCCNc1nc(N2CCN(C(=O)CCCCCCCCCCNC(=O)Cn3cc(CCCCCN)nn3)CC2)nc(N2CCN(C(=O)CCCCCCCCCCNC(=O)[C@H]([C@@H](C)CC)n3cc(CCCCN=C(N)N)nn3)CC2)n1` gave GDH-TPI inh inactive, PfHsp40 rescue 29, PrP UTR inh inactive and Mtb FBA inh inactive.
Screening O=c1nc(-c2ccccc2)c2ccccc2[nH]1 returned GDH-TPI inh inactive, PfHsp40 rescue inactive, PrP UTR inh inactive, Mtb FBA inh inactive, BJeLR viability inactive and PrPC TRFRET inactive.
`COc1ccc(-c2noc(CCCC(=O)Nc3ccc(C(N)=O)cc3)n2)cc1OC` gave GDH-TPI inh inactive, PfHsp40 rescue inactive, PrP UTR inh inactive, Mtb FBA inh inactive, BJeLR viability inactive and PrPC TRFRET inactive.
`CCCn1c(=NC(=O)c2c(-c3c(F)cccc3Cl)noc2C)c(C(=O)OCC)cc2c(=O)n3ccccc3nc21` gave BJeLR viability inactive.
CNC(=O)N(O)C1N(/N=C/c2ccc(SC)cc2)C(=S)SC1(C)C (centres undefined) was read as GDH-TPI inh 35.6, PfHsp40 rescue inactive, PrP UTR inh inactive, Mtb FBA inh inactive, BJeLR viability inactive and PrPC TRFRET inactive.
`Nc1cccc(-c2nc3ccccc3[nH]2)c1` gave GDH-TPI inh inactive, PfHsp40 rescue inactive, PrP UTR inh inactive, Mtb FBA inh 136, BJeLR viability inactive and PrPC TRFRET inactive.
O=C(N/N=C/C=C/c1ccco1)c1cnccn1 was read as GDH-TPI inh inactive, PfHsp40 rescue inactive, PrP UTR inh inactive, Mtb FBA inh inactive, BJeLR viability inactive and PrPC TRFRET inactive.
For COc1ccc(/C=C2\Oc3cc(OC(=O)N4CCOCC4)ccc3C2=O)c(OC)c1 the results were GDH-TPI inh 31.0, PfHsp40 rescue inactive, PrP UTR inh inactive, Mtb FBA inh inactive, BJeLR viability inactive and PrPC TRFRET inactive.
Screening Cc1cc(N2CCN(C)CC2)nc2ccc(NC(=S)NC3CC3)cc12 returned GDH-TPI inh 35, PfHsp40 rescue inactive, PrP UTR inh inactive, Mtb FBA inh inactive, BJeLR viability inactive and PrPC TRFRET inactive.
`Cc1ccccc1Cn1nnc(C(=O)Nc2ccc3c(c2)OCCO3)c1N` gave GDH-TPI inh inactive, PfHsp40 rescue 105.8, PrP UTR inh inactive, Mtb FBA inh inactive, BJeLR viability inactive and PrPC TRFRET inactive.
Screening CC1CN(S(=O)(=O)c2cccc(C(=O)Nc3ccccc3N3CCCC3)c2)CC(C)O1 (centres undefined) returned GDH-TPI inh inactive, PfHsp40 rescue inactive, PrP UTR inh inactive, Mtb FBA inh inactive, BJeLR viability inactive and PrPC TRFRET inactive.
Screening COc1ccc(N(C(=O)CCl)C(C(=O)NCCc2ccccc2)c2cccs2)cc1 (centres undefined) returned GDH-TPI inh inactive, PfHsp40 rescue inactive, PrP UTR inh inactive, Mtb FBA inh inactive, BJeLR viability 113.8 and PrPC TRFRET inactive.
For CSc1nc(N)c(C#N)c(-c2ccc(Cl)cc2)c1C#N the results were GDH-TPI inh 33, PfHsp40 rescue inactive, PrP UTR inh inactive, Mtb FBA inh inactive, BJeLR viability inactive and PrPC TRFRET inactive.
`C[C@H]1[C@@H](OC(=O)Nc2ccccc2Cl)CC[C@@]23CCCN2C(=O)CCC[C@@H]13` gave PrPC TRFRET inactive.
`C=CCN1C(=O)[C@@H](CC(=O)N2CCOCC2)[C@]2(C(=O)OC)CCCCC=C12` gave PrPC TRFRET inactive.
For COc1ccc2c(c1)CNC2CS(=O)(=O)NCC(C)C (centres undefined) the results were PrPC TRFRET inactive.
`CN(C)/N=C/c1ccc(P(c2ccc(/C=N/N(C)C)o2)c2ccc(/C=N/N(C)C)o2)o1` gave GDH-TPI inh 65, PfHsp40 rescue inactive, PrP UTR inh inactive, Mtb FBA inh inactive, BJeLR viability inactive and PrPC TRFRET inactive.
Screening Cc1cccc(NC(=S)NC(C)CCc2ccccc2)c1 (centres undefined) returned GDH-TPI inh inactive, PfHsp40 rescue 95.6, PrP UTR inh inactive, Mtb FBA inh inactive, BJeLR viability inactive and PrPC TRFRET inactive.
Cc1cc(C(=O)NNC(=O)Nc2ccc(Cl)cc2)no1 was read as GDH-TPI inh inactive, PfHsp40 rescue inactive, PrP UTR inh inactive, Mtb FBA inh inactive, BJeLR viability inactive and PrPC TRFRET inactive.
CN1CCc2c(sc3nc(SCC(N)=O)n(-c4ccccc4)c(=O)c23)C1 was read as GDH-TPI inh inactive, PfHsp40 rescue inactive, PrP UTR inh inactive, Mtb FBA inh inactive, BJeLR viability inactive and PrPC TRFRET inactive.
`COc1ccc2cc(C(=O)N3CCN(Cc4ccc5c(c4)OCO5)CC3)[nH]c2c1` gave GDH-TPI inh inactive, PfHsp40 rescue inactive, PrP UTR inh inactive, Mtb FBA inh inactive, BJeLR viability inactive and PrPC TRFRET inactive.
`CCCOc1ccc(C(O)(CCN2CCCCC2)c2ccccc2OC)cc1` (centres undefined) gave GDH-TPI inh inactive, PfHsp40 rescue inactive, PrP UTR inh inactive, Mtb FBA inh inactive, BJeLR viability inactive and PrPC TRFRET inactive.
For Cc1cccc(N(C)S(=O)(=O)c2ccc(-c3cnc(C4CC4)o3)cc2)c1 the results were GDH-TPI inh inactive, PfHsp40 rescue inactive, PrP UTR inh 59, Mtb FBA inh inactive, BJeLR viability 65 and PrPC TRFRET inactive.
For Cc1ccc(-c2nc(C3CCCN(S(=O)(=O)c4cccs4)C3)no2)cc1 (centres undefined) the results were PrPC TRFRET inactive.
